Data reported in PubChem BioAssay AID1851 (National Center for Advancing Translational Sciences (NCATS), 2009).
Out of some 16,000 compounds screened, about 4,000 (25%) were called active. Another 26% or so got no clear call; they are omitted. These entries were drawn from the full list. Unmarked numbers belong to inactive results. Calls come from the whole dose curve; as a rule, active = well fitted curve in the direction sought with a large enough effect; inconclusive = small, poorly fitted or top-dose-only effect, or effect the other way; inactive = no such curve, though single readings can be large or run the other way.

target: Cytochrome P450 2C9 (Homo sapiens) (UniProt P11712); test: Cytochrome panel assay with activity outcomes; settings: recombinant CYP, pro-luciferin dealkylation, luminescence, p450-cyp2c9; series mostly up to 57.1 µM; activity, negative = inhibition: at the top concentration
% is set by controls: 0 for no effect and ±100 for the full control effect.

Chain of Cytochrome P450 2C9 (Homo sapiens) (P11712 whole entry, looked up): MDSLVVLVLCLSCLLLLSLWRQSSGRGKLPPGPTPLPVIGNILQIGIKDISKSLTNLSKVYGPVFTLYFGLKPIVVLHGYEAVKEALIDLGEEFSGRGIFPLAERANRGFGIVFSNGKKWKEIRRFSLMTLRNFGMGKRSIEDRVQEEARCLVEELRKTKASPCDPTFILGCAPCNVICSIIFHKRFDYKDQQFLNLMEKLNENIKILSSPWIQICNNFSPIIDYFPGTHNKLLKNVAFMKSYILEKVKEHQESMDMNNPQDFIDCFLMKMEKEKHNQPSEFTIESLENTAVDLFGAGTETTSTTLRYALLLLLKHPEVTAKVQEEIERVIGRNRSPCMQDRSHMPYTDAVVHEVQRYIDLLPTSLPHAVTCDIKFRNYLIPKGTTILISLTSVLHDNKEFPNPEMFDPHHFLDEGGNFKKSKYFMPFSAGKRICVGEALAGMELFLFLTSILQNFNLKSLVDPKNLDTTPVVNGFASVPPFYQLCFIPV

| Structure (SMILES) | activity, negative = inhibition | AC50 |
| --- | --- | --- |
| CC(C)C(=O)C(C)(C)CCc1ccccn1 | 13.3% [at 11.4 µM] |  |
| Cc1oc(=O)c(NC(=O)c2ccccc2)cc1C(=O)c1ccccc1 |  | 12.6 µM (active) |
| CO[C@H]1COC(=O)C/C=C\[C@H](C)COC(=O)[C@@H](OCc2ccccc2)/C=C\[C@@H]1C | -4.97% [at 11.4 µM] |  |
| CC(C)[C@H](NC(=O)OC(C)(C)C)[C@@H](O)CC(=O)C(C)(C)C | 9.81% [at 11.4 µM] |  |
| O=C(c1ccc(S(=O)(=O)N2CCCCCC2)cc1)N1CCC(CN2C(=O)c3cccc4cccc(c34)C2=O)CC1 | -4.99% |  |
| COC(=O)[C@@]1(Cc2ccccc2)[C@@H]2C(=CC(=O)[C@H]2CC(=O)C(=O)N(C)C)CN1C(=O)c1ccccc1 | -29% |  |
| C/C(=N\NC(=O)c1ccc(Cl)cc1)c1cccc(NC(=O)C(C)C)c1 | -11.6% |  |
| O=C(C(NS(=O)(=O)c1cccs1)c1ccccc1)N1CCN(c2ccccc2)CC1 (configuration not stated) |  | 8.91 µM (active) |
| FC(F)(F)c1nc(-c2ccncc2)ncc1-c1nnnn1-c1ccccc1 |  | 2.82 µM (active) |
| CN1CCN(c2ncncc2-c2ccccc2Cl)CC1 | -9.71% [at 2.29 µM] |  |
| O=C(O)C1(Nc2ccc(Cl)cc2)CCCC1 | -21.4% [at 11.4 µM] |  |
| COc1ccc(COC(=O)N/N=C2/C[C@@H](O)[C@@H](O)[C@@H]3[C@@H]4C(=O)N([C@@H](C)c5ccccc5)C(=O)[C@H]4CC[C@H]23)cc1 | 0.0971% [at 11.4 µM] |  |
| O=C(Nc1nnc(-c2ccc(Cl)cc2)o1)Nc1ccccc1Cl | -14.2% |  |
| CC[N+](CC)(CC)CC | -7.63% |  |
| Nc1cccc(OCc2nc(N)nc(N)c2-c2ccc(Cl)cc2)c1 | -4.32% [at 11.4 µM] |  |
| Fc1cccc(NC(=S)NCCCN2CCOCC2)c1 | 1.12% |  |
| Cc1cc([C@](C)(N)C(=O)O)ccc1P(=O)(O)O | -9.49% |  |
| CC(C)NC(=O)N1CCCC2(CCN(C(=O)c3cccn3C)CC2)C1 | -10.5% |  |
| Cn1c(CCC(=O)Nc2ccc(N3CCOCC3)cc2)nc(=O)c2ccccc21 | 13.8% |  |
| Cc1ccc2nc(NC(=O)CSCC(=O)OCC(=O)c3ccc(Br)cc3)sc2c1 |  | 14.1 µM (active) |
| COC(=O)[C@@H]1O[C@@H](c2c(OC)c(OC)c(C)c(OC)c2OC)[C@H](C)[C@@H](O)[C@@H]1C | 14.6% [at 11.4 µM] |  |

| Structure (SMILES) | activity, negative = inhibition | AC50 |
| --- | --- | --- |
| O=C(O)c1ccc(SSc2ccc(C(=O)O)cn2)nc1 |  | 1.58 µM (active) |
| CC(C)CN1CCC2(CC1)CCN(C(=O)c1ccncc1)CC2 | 4.6% |  |
| COc1c(Cl)cc(Cl)cc1CNCCNCC(C)O (configuration not stated) | 15.2% |  |
| Cc1ccc(-c2cc(C(=O)NCc3ccco3)c3ccccc3n2)s1 |  | 3.98 µM (active) |
| Cc1ccccc1-c1cc(N(C)Cc2ccco2)ncn1 | -5.66% [at 2.29 µM] |  |
| CC(C)(C)n1nc2c(c1NC(=O)c1ccc(S(=O)(=O)N3CCCCC3)cc1)CS(=O)C2 (configuration not stated) | -25.8% |  |
| Cc1ccc(S(=O)(=O)NNc2ccccc2)cc1 |  | 8.91 µM (active) |
| Clc1ccc(-c2nnc(-c3cccc4ccccc34)o2)cc1Cl | 24% [at 11.4 µM] |  |
| CN1CCN(NC(=O)c2ccccc2F)CC1 | -0.803% |  |
| COc1ccc(S(=O)(=O)n2ccc(-c3cnc(-c4ccccc4)s3)n2)cc1 |  | 1.78 µM (active) |
| CC(C)c1cccc2cc3c(nc12)-c1cccc(=O)n1C3 | -23.4% |  |
| CCCCCCN1C=CC(=C/C=C(\C#N)C(=O)OCC)C=C1 |  | 2.24 µM (active) |
| C[C@@]1(CCOCc2ccccc2)NC(=O)NC1=O | -8.7% [at 11.4 µM] |  |
| N#Cc1cccc(-c2cc(NCc3ccccc3)ncn2)c1 | 10.6% [at 2.29 µM] |  |
| NC(Cc1ccccc1)=NCC(=O)O | -1.5% [at 11.4 µM] |  |
| Cc1ccc(S(=O)(=O)N2CCCC(C(=O)NCCCN3CCCCC3C)C2)cc1 (configuration not stated) | -9.5% |  |
| CCn1c(C)c(/C=N/Nc2nc3ccccc3s2)c2ccccc21 | 5.03% |  |
| O=C(O)CCC(=O)N1CCOc2ccc(Cl)cc21 | 0.992% |  |
| CC(Oc1ccc(Cl)cc1)c1ccnn1S(=O)(=O)c1ccccc1 (configuration not stated) |  | 7.94 µM (active) |
| CN(C)Cc1ccccc1-c1cc(-n2ccnc2)ncn1 | -14.3% [at 2.29 µM] |  |
| c1ccc(CNc2cc(-c3ccoc3)ncn2)cc1 | -12.4% [at 2.29 µM] |  |

| Structure (SMILES) | activity, negative = inhibition | AC50 |
| --- | --- | --- |
| O=C(c1cc(C(F)(F)F)cc(C(F)(F)F)c1)N1CCC[C@@]2(CCN(Cc3ccncc3)C2)C1 |  | 0.0794 µM (active) |
| O=C(O)[C@@H]1[C@@H]2C[C@H]3c4[nH]c5ccccc5c4CCN3C[C@@H]2CC[C@@H]1O | 13.2% [at 25.6 µM] |  |
| CC(=O)OC1COC(N2CCc3cc([N+](=O)[O-])ccc32)C(OC(C)=O)C1OC(C)=O (configuration not stated) |  | 0.891 µM (active) |
| O=C(C/C=N/OCc1ccc(F)cc1Cl)c1cnc(-c2ccccc2)s1 |  | 3.98 µM (active) |
| O=C(Cc1cccs1)N/N=C/C(Br)=C/c1ccccc1 |  | 2.82 µM (active) |
| c1ccc(NN(Cc2cnccn2)c2ccccc2)cc1 |  | 3.16 µM (active) |
| CS(=O)(=O)Nc1cccc(-c2ccc3ncnc(NC4CC4)c3c2)c1 | -17.7% [at 2.29 µM] |  |
| COC(=O)N1CCC2(CC1)CN(C(=O)Nc1cccc(C#N)c1)C2 | -16.4% |  |
| CCc1ccc(C(=O)COC(=O)C(Cc2ccccc2)NC(=O)C2CCC(C)CC2)cc1 (configuration not stated) |  | inactive |
| O=C(CN1CCN(CC(=O)Nc2ccccc2Cl)CC1)Nc1ccc2c(c1)OCCO2 |  | 4.47 µM (active) |
| COc1cccc(Nc2ncc3nc(-c4ccccc4)c(=O)n(Cc4cccs4)c3n2)c1 | -2.75% |  |
| COc1ccc([C@@H](C)c2cc3c(cc2O)OCO3)cc1 |  | 1.58 µM (active) |
| Cc1cccc(C)c1NC(=O)/C(C#N)=C/c1cccs1 |  | 11.2 µM (active) |
| Cc1noc(C)c1-c1nc(N(C)C)c2ccccc2n1 | 27.2% [at 2.29 µM] |  |
| CN(C)CCn1nnnc1SCC1=C(C(=O)O)N2C(=O)[C@@H](NC(=O)Cc3csc(N)n3)[C@@H]2SC1 | -7.71% [at 25.6 µM] |  |
| COc1nc(Cl)nc(Cl)c1Cl (tested in a mixture with another compound) | -7.53% [at 11.4 µM] |  |
| Cc1noc(C)c1-c1cncnc1Nc1ccccc1 | -0.353% [at 2.29 µM] |  |
| COC(=O)c1cccc(NC(=O)Nc2ccc(Cl)c(Cl)c2)c1 |  | 2.51 µM (active) |
| CC1CCN(C(=O)CN(C)S(=O)(=O)c2cccc3nsnc23)CC1 | -12.1% |  |
| CCC(=O)Nc1nonc1-c1nc2ccccc2n1N(C(=O)CC)C(=O)CC |  | 10 µM (active) |
